Results from PubChem BioAssay AID777 (Sanford-Burnham Center for Chemical Genomics, 2007).
In all, about 96,000 compounds went through this assay and about 19,000 (20%) were called active.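 How the source made its calls: active means blocking of liver enzyme CYP2C9 beyond about 50% at 5 µM (limit read from the data); inactive means the rest.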 A selection follows.

Each molecule was assayed against Cytochrome P450 2C9 (Homo sapiens) (UniProt P11712) (assay: blockers of cytochrome P450 2C9 activity – biochemical, luminescence, ADME assay, primary screen (AID 777)). Conditions: CYP2C9 Supersomes, luciferin-H conversion, at 5 µM, hits give high values.
Sequence of Cytochrome P450 2C9 (Homo sapiens) (P11712 whole entry, looked up): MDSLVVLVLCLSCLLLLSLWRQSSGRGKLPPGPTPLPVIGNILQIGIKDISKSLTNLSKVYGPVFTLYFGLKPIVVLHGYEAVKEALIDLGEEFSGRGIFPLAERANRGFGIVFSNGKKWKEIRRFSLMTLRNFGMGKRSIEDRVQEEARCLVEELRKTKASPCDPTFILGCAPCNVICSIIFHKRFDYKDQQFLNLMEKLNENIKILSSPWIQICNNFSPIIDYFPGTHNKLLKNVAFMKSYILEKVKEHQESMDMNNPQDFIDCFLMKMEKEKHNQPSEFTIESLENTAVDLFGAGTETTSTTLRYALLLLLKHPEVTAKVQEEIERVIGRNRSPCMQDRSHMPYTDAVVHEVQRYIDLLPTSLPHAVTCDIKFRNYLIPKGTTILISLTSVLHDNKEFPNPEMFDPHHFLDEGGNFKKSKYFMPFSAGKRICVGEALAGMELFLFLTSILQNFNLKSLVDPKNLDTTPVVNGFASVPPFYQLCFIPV

`CCOC(=O)C1=C(C)NC2=C(C(=O)CC(C)(C)C2)C1c1ccsc1` (configuration not stated) was tested. Which inhibition did it give?
Its inhibition is 39.8% (inactive).

For `CCOC(=O)CSC1=C(C#N)C(c2ccco2)C(C(=O)OCc2ccccc2)=C(C)N1` (configuration not stated), which inhibition is on record?
The inhibition was 95.5% (active).

How did the inhibition turn out when `O=C(NCCc1ccco1)c1nn(Cc2ccccc2)c(=O)c2ccccc12` was run?
The inhibition was 7.4% (inactive).

For `Cc1ccc(NC(=O)c2cc(-c3ccc(C)o3)nc3ccccc23)nc1`, which inhibition is on record?
Its inhibition is 3.2% (inactive).

`COc1ccc(CN2CN(C(C)C)CSC2=S)cc1` was tested. Which inhibition did it give?
Its inhibition is 34% (inactive).

`Cc1nnc(C)n1/N=C/c1ccc(C(C)C)cc1` was tested. Which inhibition did it give?
Its inhibition is 8.3% (inactive).

Which inhibition does the source give for `CCOC(=O)N1CCN(C(=O)c2cc3c(-c4ccc(Cl)cc4)nn(C)c3s2)CC1` here?
The inhibition was 25.5% (inactive).

How did the inhibition turn out when `COc1ccc(C(=O)NCc2cn3ccccc3n2)cc1` was run?
Its inhibition is 2.4% (inactive).

For `Cn1c(Cn2nnc3ccccc32)nnc1SCC(=O)c1ccccc1F`, which inhibition is on record?
Its inhibition is 28.6% (inactive).

For `O=S(=O)(NCC1CCCO1)c1ccc2ccccc2c1` (configuration not stated), which inhibition is on record?
The inhibition was -199% (inactive).

`CCCC(=O)Nc1c(O)c2ccccc2[nH]c1=O` was tested. Which inhibition did it give?
Its inhibition is 5.2% (inactive).

Which inhibition does the source give for `O=C1CC(c2cccc(Br)c2)C2=C(CCCC2=O)N1` (configuration not stated) here?
Its inhibition is 10.3% (inactive).

With `CN(Cc1ccccc1)C(=O)CCNC(=O)Cn1cnc2ccccc2c1=O` as the molecule, how does the inhibition read?
The inhibition was 24.9% (inactive).

Which inhibition does the source give for `O=C(CN1CCN(c2ccccn2)CC1)NC1CCCCC1` here?
The inhibition was 23.5% (inactive).

With `Cc1ccccc1NC(=O)c1ccccc1NS(=O)(=O)c1cccc2cccnc12` as the molecule, how does the inhibition read?
The inhibition was 45.1% (inactive).

`CCN1C(=O)/C(=C2\SC(N3CCCCC3)=NC2=O)c2ccccc21` was tested. Which inhibition did it give?
Its inhibition is -20.1% (inactive).

For `C=CCNc1nnc(SCC(=O)N2CCCCC2)c2ccccc12`, which inhibition is on record?
Its inhibition is -25.8% (inactive).

With `Brc1ccc(OCCn2ccnc2)cc1` as the molecule, how does the inhibition read?
Its inhibition is 72.1% (active).

`CC(C)NC(=O)CSc1ccccc1C(=O)NCc1ccc2c(c1)OCO2` was tested. Which inhibition did it give?
Its inhibition is 16.9% (inactive).

Which inhibition does the source give for `COC(=O)c1cnn2c(C(F)(F)F)cc(-c3ccco3)nc12` here?
The inhibition was -10.8% (inactive).

Which inhibition does the source give for `O=C(CCCn1c(=O)oc2ccccc21)Nc1cccnc1` here?
Its inhibition is -30.9% (inactive).

How did the inhibition turn out when `COc1ccc(CCn2c(=N)c(C(=O)NCc3ccco3)cc3c(=O)n4cccc(C)c4nc32)cc1` was run?
Its inhibition is 14.3% (inactive).

Which inhibition does the source give for `O=C(c1cccs1)N1CCCC(c2nc(-c3ccc(F)cc3)no2)C1` (configuration not stated) here?
The inhibition was 76.9% (active).

For `CC12CCC(C(=O)N(CCC#N)CCC#N)(CC1=O)C2(C)C` (configuration not stated), which inhibition is on record?
Its inhibition is -10.7% (inactive).

How did the inhibition turn out when `O=C(C1CCN(S(=O)(=O)Cc2ccccc2)CC1)N1CCCc2ccccc21` was run?
The inhibition was 51.8% (active).

Which inhibition does the source give for `CCOC(=O)CSc1nnc(CNC(=O)Cc2ccccc2)n1-c1ccccc1OC` here?
Its inhibition is 8.6% (inactive).

With `Cc1ccc(OCC(=O)Nc2ccc(-c3nnc(-c4ccco4)o3)cc2)cc1` as the molecule, how does the inhibition read?
Its inhibition is 66.3% (active).
